Only a selection was taken, and hits are over-represented in it overall.
Methyltransferases: Primary Screen for Target Class Profiling of Small Molecule Inhibitors of Methyltransferases; purified enzyme, MTase-Glo SAH luminescence; stronger effect = lower value; AID 1745853, 2022; calls only at 40 µM; 25,000 compounds, 3.9% hits; call rule not given here
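Each enzyme was reacted with SAM and its substrate, with compounds tested once at 40 uM; SAH formed was read by MTase-Glo luminescence.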
Calls only; i = inactive; + = active, no number.

SMILES	Methyltransferases
CCOC(=O)c1cc2n(n1)CC(C)(C(=O)NC1CCCCC1)N(Cc1ccccc1OCC)C2=O (stereo unspecified)	i
Cc1ccc(C(=O)Cn2nc3n(CC(C)C)c(=O)c4ccccc4n3c2=O)c(C)c1	i
Cc1cc(C)cc(N2C(=O)CSc3c(c4ccccc4n3C)C2C(=O)NCc2ccccc2)c1 (stereo unspecified)	i
CC1(C(=O)NC2CCCCCCC2)Cn2c(cc3sccc32)C(=O)N1Cc1ccccc1F (stereo unspecified)	i
O=C(c1ccc(C2CCCNC2)cc1)N1CCCN(c2ccc(F)cc2)CC1 (stereo unspecified)	i
Cc1c(C)n(Cc2ccc(-c3ccccc3C(=O)O)cc2)c2ccc(C(=O)N[C@@H](C)c3ccc([N+](=O)[O-])cc3)cc12	+
NC(=O)c1cccc2cn(-c3ccc(C4CCCNC4)cc3)nc12 (stereo unspecified)	+
CC(C)CCN1C(=O)c2ccc(-c3ccco3)n2CC1(C)C(=O)NC1CCCC(C)C1C (stereo unspecified)	i
CC/C(=C(\c1ccccc1)c1ccc(OCCN(C)C)cc1)c1ccccc1	i
Cc1ccccc1CNC(=O)c1cc2n(n1)CC(C)(C(=O)NC1CCCCCC1)N(C)C2=O (stereo unspecified)	i
CCC(C)NC(=O)c1ccc2c(=O)n(C(C)C)c3nn(CC(=O)Nc4cc(C)cc(C)c4)c(=O)n3c2c1 (stereo unspecified)	i
CCN(CC)CCCNC(=O)CCCc1nnc2n3nc(-c4ccccc4)nc3c3ccccc3n12	+
CCCCNC(=O)CCc1nnc2n(Cc3ccccc3Cl)c(=O)c3ccccc3n12	i
CCc1ccc(CN2C(=O)c3cc(C(C)(C)C)nn3CC2(C)C(=O)NCc2ccccc2)cc1 (stereo unspecified)	i
COc1ccccc1N1CCN(C(=O)CCc2nnc3n(CCc4ccccc4)c(=O)c4ccccc4n23)CC1	i
COc1cc(N2CCC(N3CCN(C)CC3)CC2)ccc1Nc1ncc(Cl)c(-c2c[nH]c3ccccc23)n1	+
O=C(CCC1CCCN(S(=O)(=O)c2ccccc2)C1)NCCCN1CCCC1=O (stereo unspecified)	i
COc1cc([C@H]2c3cc(O)c(OC)cc3C[C@@H](CO[C@@H]3O[C@H](CO)[C@@H](O)[C@H](O)[C@H]3O)[C@@H]2CO)ccc1O	i
CCCC(=O)NCCc1c2n(c3ccc(OC)cc13)CCCc1ccccc1-2	+
Cc1nc(N2CCCC2)nc(N2CCC3(CC2)OCCCC3O)c1C (stereo unspecified)	i
CC1CCN(S(=O)(=O)c2ccc3c(ccn3CCC(=O)NCCc3cccs3)c2)CC1	i
CC(C)C(NS(=O)(=O)c1ccc2c(c1)oc(=O)n2C)C(=O)N1CCN(c2ccc(F)cc2)CC1 (stereo unspecified)	i
CCOC(=O)CNC(=O)C1(C)Cn2nc(C(=O)OCC)cc2C(=O)N1Cc1cccc(C)c1 (stereo unspecified)	i
NCc1ccc(Oc2ncnc3ccccc23)cc1	i
COC(=O)c1cc2n(n1)CC(C)(C(=O)NC1CCCC1)N(c1cccc(Cl)c1C)C2=O (stereo unspecified)	i
SMILES	Methyltransferases
CC1CCN(S(=O)(=O)c2ccc3c(c2)oc(=O)n3CC(=O)N2CCN(c3ccccc3F)CC2)CC1	i
C=Cc1ccc(Cn2nc3n(CCC(C)C)c(=O)c4ccc(C(=O)NC(C)CC)cc4n3c2=O)cc1 (stereo unspecified)	i
COc1ccc(-c2cnc3[nH]cc(CC(=O)Nc4ccc(C(F)(F)F)cc4)c3c2)cc1	i
CC1CCCC(NC(=O)C2(C)Cn3c(cc4sccc43)C(=O)N2CCCc2ccccc2)C1C (stereo unspecified)	i
CC1(C(=O)NC2CCCC2)Cn2c(ccc2-c2ccco2)C(=O)N1Cc1cccc(Cl)c1 (stereo unspecified)	i
CCc1cc(=O)n(CC(=O)Nc2ccccc2OC)c(N2CCOCC2)n1	i
Cc1cc(NC2CCCCC2)nc(-n2nc(C)cc2C)n1	i
O=C(NCc1ccncc1)c1ccc2c(=O)nc3c(-c4cccc(F)c4)n[nH]n3c2c1	i
O=C(NCCc1ccccc1)c1ccc2c(=O)nc3c(-c4ccc(Cl)cc4)n[nH]n3c2c1	i
CC1=C(C(=O)OCc2ccccc2)C(c2ccc(-c3ccccc3)cc2)NC(=O)N1CCCCCC(=O)O (stereo unspecified)	+
Cc1ccc(N2C(=O)c3cc(-c4cccs4)nn3CC2(C)C(=O)NC2CCCCC2)cc1 (stereo unspecified)	i
CCCNC(=O)NCCc1ncc(C)n1CC1CC1	i
C=C(C(=O)O)[C@@H]1CC[C@H](C)[C@@H]2CC(=O)C(C)=C2C1	+
CC(C)CCn1c(=O)c2ccc(C(=O)NC(C)C)cc2n2c(=O)n(CC(=O)NC3CCCCC3)nc12	i
O=S(=O)(Nc1cccc(Br)c1)c1ccc2[nH]c3c(c2c1)CCCC3	i
Cc1ccccc1CCN1C(=O)c2ccc(-c3ccco3)n2CC1(C)C(=O)NC1CCCCC1 (stereo unspecified)	i
O=C(CCCc1nnc2n3nc(-c4ccccc4)nc3c3ccccc3n12)NCc1ccc(F)cc1	i
COc1ccc(-c2cc3n(n2)CC(C)(C(=O)NCc2ccccc2OC)N(CCc2cccs2)C3=O)cc1 (stereo unspecified)	i
CCC(C(=O)N1CCOCC1)n1ccc2cc(S(=O)(=O)N3CCCCC3)ccc21 (stereo unspecified)	i
CN1CCc2c(n(Cc3ccc(C(=O)NO)cc3)c3ccccc23)C1	+
CC1(C(=O)NC2CCCC2)Cn2c(ccc2-c2ccccc2)C(=O)N1CCc1cccs1 (stereo unspecified)	i
COCCNC(=O)c1cc2n(n1)CC(C)(C(=O)NCCC(C)C)N(C)C2=O (stereo unspecified)	i
Cn1c(=O)c2ccc(C(=O)NC3CCCC3)cc2n2c(=O)n(Cc3ccccc3)nc12	i
COc1ccc2c(c1)C(COCc1ccc(C(=O)O)cc1)=CC(C)(C)CO2	i
O=C(Cc1ccc(-c2ccccc2)cc1)NC1CCC1	i
SMILES	Methyltransferases
NC(=O)N1CCC(CC(=O)N2CCC(C3c4ncc(Br)cc4CCc4cc(Cl)cc(Br)c43)CC2)CC1 (stereo unspecified)	+
c1ccc(Cn2c(-c3ccc(OCC(C4CCNCC4)n4c(-c5ccccc5)nc5ccccc54)cc3)nc3ccccc32)cc1 (stereo unspecified)	+
CCc1ccc(C2c3cccn3-c3sc4c(c3CN2C(=O)Nc2cc(OC)ccc2OC)CCCC4)cc1 (stereo unspecified)	i
CCc1ccc(S(=O)(=O)c2nnn3c2nc(NCCCN2CCCC2=O)c2cc(Cl)ccc23)cc1	i
CCCCN(CC)CCN1C(=O)c2ccc(-c3ccco3)n2CC1(C)C(=O)NC1CCCCCCC1 (stereo unspecified)	i
CCC(C)NC(=O)c1ccc2c(=O)n(Cc3ccccc3)c3nn(CC(=O)NC(C)C)c(=O)n3c2c1 (stereo unspecified)	i
Cc1cnc(Nc2cccc(CN3CCOCC3)c2)nc1Nc1cccc(S(=O)(=O)NC(C)(C)C)c1	i
CCCC1c2cccn2CCN1C(=O)Nc1ccc(C)c(C)c1 (stereo unspecified)	i

Bioassay records (PubChem BioAssay)
